MLL AF4-AF9 inh: MLL-AF4/AF9 protein interaction inhibition. hit rate 0.47% among 350,000. inhibition, % at 10 µM. AlphaScreen, biotin-AF4 peptide binding to FLAG-AF9;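 active means every replicate reaching a set inhibition limit, whatever the replicate mean, cut at about 25% in these data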;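 further: 0% = plate neutral control median and 100% = total signal loss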
Target sequence (P42568 whole entry, looked up): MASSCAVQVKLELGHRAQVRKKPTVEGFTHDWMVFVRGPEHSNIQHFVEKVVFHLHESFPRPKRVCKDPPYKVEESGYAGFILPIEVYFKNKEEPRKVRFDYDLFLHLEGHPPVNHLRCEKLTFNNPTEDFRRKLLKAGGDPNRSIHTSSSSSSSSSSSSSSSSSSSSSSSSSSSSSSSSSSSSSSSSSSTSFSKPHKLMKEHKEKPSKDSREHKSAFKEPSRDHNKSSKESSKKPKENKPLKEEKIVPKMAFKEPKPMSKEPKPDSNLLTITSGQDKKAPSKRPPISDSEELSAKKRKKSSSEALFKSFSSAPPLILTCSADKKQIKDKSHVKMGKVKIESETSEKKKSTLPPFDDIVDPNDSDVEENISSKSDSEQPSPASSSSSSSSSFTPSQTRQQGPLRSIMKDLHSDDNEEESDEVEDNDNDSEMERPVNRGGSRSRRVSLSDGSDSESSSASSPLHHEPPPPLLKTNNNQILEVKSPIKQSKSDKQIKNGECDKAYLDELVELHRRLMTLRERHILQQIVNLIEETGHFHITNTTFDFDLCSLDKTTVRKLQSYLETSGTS
FGF22 binding: binders of recombinant human FGF22 by thermal shift | SYPRO orange fluorescence; percent of sucrose octasulfate shift, DMSO zero | activity (Tm shift, normalised), % at 9.99 µM | hit rate 1.5% among 340,000;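 active means mean Tm shift, scaled 0 neutral to 100 positive control, at about 1.3% or above, every replicate too, limit read from the data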
ERAP1 inh: blocks human ERAP1 aminopeptidase activity; AID 652197; hit rate 0.15% among 340,000; inhibition, % at 10.7 µM; recombinant ERAP1, Leu-AMC fluorescence, 60 min;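 active means mean replicate inhibition of at least 30%, or all replicates individually reaching that 30% level; inactive means mean below 30% and not every replicate reaching it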;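 further: 0% = neutral control wells and 100% = L-leucinethiol positive control wells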
DENV2 CPE: inhibitors of DENV2 cytopathic effect | DENV2-infected cells, cytopathic effect rescue, plate reader | CPE inhibition, % at 9.99 µM | hit rate 1.7% among 350,000 | AID 651640; in the data active means CPE inhibition above about 20%, passing the limit was not always enough; tested in BHK-21 cells;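 further: 0% = median of neutral control wells and 100% = median of positive control wells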
RAD52 inh: RAD52 (human) annealing inhibition; recombinant RAD52 DNA annealing, FRET fluorescence; inhibition, % at 18.7 µM; hit rate 0.46% among 360,000;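 active means every replicate showing at least 50% inhibition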
Numbers without * were called inactive. Hits are enriched below; roughly 4% of the tested compounds scored in any of these assays.

CCOc1ccc(N(CC(=O)Nc2ccc(Br)cc2)S(C)(=O)=O)cc1 was read as MLL AF4-AF9 inh 1, FGF22 binding 0, DENV2 CPE -4 and RAD52 inh -3.
For C[C@@H]1CN([C@@H](C)CO)C(=O)c2cc(N(C)C)ccc2O[C@H]1CN(C)C(=O)Nc1ccc2c(c1)OCO2 the results were MLL AF4-AF9 inh -3, FGF22 binding 0, ERAP1 inh 6, DENV2 CPE 40* and RAD52 inh -9.
For O=C(C[C@@H]1CC[C@@H](NC(=O)Nc2ccc3c(c2)OCO3)[C@@H](CO)O1)NCc1ccc2c(c1)OCO2 the results were MLL AF4-AF9 inh 0, FGF22 binding 0, ERAP1 inh -1, DENV2 CPE 29* and RAD52 inh 1.
`CNCC(C)COc1ccccc1OCc1ccccc1` (centres undefined) gave MLL AF4-AF9 inh 6, FGF22 binding 0, ERAP1 inh 3, DENV2 CPE 64* and RAD52 inh -1.
For COc1ccc(S(=O)(=O)NC[C@H]2CC[C@H]3[C@H](CN3Cc3cc(F)ccc3F)O2)cc1 the results were MLL AF4-AF9 inh -1, ERAP1 inh -2, DENV2 CPE 17 and RAD52 inh 66*.
`N#CC1=C(SCC(=O)Nc2cccc3cccnc23)NC(=O)C(C#N)C12CCCCC2` (centres undefined) gave MLL AF4-AF9 inh 1, FGF22 binding 0, ERAP1 inh 1 and RAD52 inh -29.
O=C(C[C@@H]1CC[C@@H](NC(=O)Nc2ccccc2F)[C@@H](CO)O1)NCc1ccc(F)cc1 was read as MLL AF4-AF9 inh -2, ERAP1 inh 2, DENV2 CPE 8 and RAD52 inh -6.
`Cc1ccc(-c2ccc([C@@H]3[C@H](CO)N4CCCCN(S(=O)(=O)c5cccc(C)c5)C[C@@H]34)cc2)cc1` gave MLL AF4-AF9 inh -7, FGF22 binding -1, ERAP1 inh -4, DENV2 CPE 0 and RAD52 inh 69*.
Screening CCC(=O)N1[C@H](CN(C)C(=O)c2ccccc2F)[C@@H](c2ccccc2)[C@@H]1CO returned DENV2 CPE 20.
CCC(=O)Nc1cc(C(=O)O)ccc1Sc1ccc(C)cc1 was read as MLL AF4-AF9 inh -1, FGF22 binding 0, ERAP1 inh 3, DENV2 CPE -3 and RAD52 inh -21.
For Cc1csc(-c2nc3ccccc3n2C(C(=O)NC(C)(C)C)c2ccccc2)c1 (centres undefined) the results were FGF22 binding 0, ERAP1 inh 5, DENV2 CPE 22* and RAD52 inh -14.
`COCC(=O)N1C[C@H](C)[C@H](OC)CN(C)C(=O)c2ccc(NC(=O)c3ccc(OC)cc3)cc2OC[C@@H]1C` gave MLL AF4-AF9 inh -1, FGF22 binding 0, DENV2 CPE 13 and RAD52 inh -10.
`O=C(c1ccccc1F)N1C[C@H]2O[C@H](CNS(=O)(=O)c3ccccc3)CC[C@H]21` gave MLL AF4-AF9 inh -4, ERAP1 inh 1, DENV2 CPE -9 and RAD52 inh -6.
CO[C@@H]1CN(C)C(=O)c2ccc(NC(=O)C3CCOCC3)cc2OC[C@H](C)NC[C@@H]1C was read as MLL AF4-AF9 inh 1, FGF22 binding 0, ERAP1 inh 0, DENV2 CPE 4 and RAD52 inh -10.
For CC(C)CC(=O)NNC(=S)Nc1ccc(S(N)(=O)=O)cc1 the results were MLL AF4-AF9 inh -18, FGF22 binding 0, ERAP1 inh 7, DENV2 CPE -5 and RAD52 inh 3.
For O=c1c2c([N+](=O)[O-])cc([N+](=O)[O-])cc2sn1Cc1ccccc1 the results were MLL AF4-AF9 inh -2, FGF22 binding 0, ERAP1 inh 88*, DENV2 CPE 16 and RAD52 inh -23.
For CO[C@H]1CN(C)C(=O)c2ccc(NC(=O)c3ccc(Oc4ccccc4)cc3)cc2OC[C@@H](C)NC[C@H]1C the results were MLL AF4-AF9 inh 10, FGF22 binding 0, ERAP1 inh -1, DENV2 CPE 31* and RAD52 inh 24.
COCC(=O)N1CCCCN2[C@H](C1)[C@@H](c1ccc(C#Cc3ccccc3)cc1)[C@@H]2CO was read as MLL AF4-AF9 inh -6, FGF22 binding 0, ERAP1 inh -1, DENV2 CPE 28* and RAD52 inh -9.
For O=C(C[C@@H]1CC[C@@H](NC(=O)Nc2ccc(F)cc2)[C@@H](CO)O1)NCc1cccc(F)c1 the results were MLL AF4-AF9 inh -1, FGF22 binding 0, ERAP1 inh 1, DENV2 CPE 1 and RAD52 inh 4.
CCOC(=O)c1c(/N=C/C2=C(O)CC(C)(C)CC2=O)sc(C(C)=O)c1C was read as MLL AF4-AF9 inh -4, FGF22 binding 43*, ERAP1 inh 3 and RAD52 inh -27.
For CCOC(=O)c1c(NC(=O)COc2ccccc2F)sc2c1CC(C)(C)NC2(C)C the results were MLL AF4-AF9 inh -18, FGF22 binding 18*, ERAP1 inh 1, DENV2 CPE inconclusive and RAD52 inh -9.
Cc1ccc(SCCN2CCC(NC(=O)OCc3ccccc3)CCC2=O)cc1 (centres undefined) was read as MLL AF4-AF9 inh 0, FGF22 binding 0, ERAP1 inh 0, DENV2 CPE 32* and RAD52 inh -18.
O=C1C(Cl)=C(O)C2(Cl)C(Cl)=C(Cl)C12Cl (centres undefined) was read as MLL AF4-AF9 inh 1, FGF22 binding 1.4*, ERAP1 inh 5, DENV2 CPE -4 and RAD52 inh -21.
Screening N#C[C@@H]1[C@H](c2ccc(C3=CCCCC3)cc2)[C@H](CO)N1C(=O)NC1CCCC1 returned MLL AF4-AF9 inh 0 and DENV2 CPE 27*.
O=C(C[C@H]1C/C=C\CC[C@H](Cc2ccc(F)cc2)C(=O)O[C@@H](c2ccccc2)CNC1=O)N[C@H](CO)Cc1ccccc1 was read as MLL AF4-AF9 inh 1, FGF22 binding 0, DENV2 CPE 86* and RAD52 inh 1.
Screening CCOc1ccc(N(C(C)C(=O)Nc2cccnc2)S(C)(=O)=O)cc1 (centres undefined) returned MLL AF4-AF9 inh -8, FGF22 binding 43*, ERAP1 inh -1, DENV2 CPE -3 and RAD52 inh -9.
